ChEMBL document CHEMBL4513216, “Probing the Open Global Health Chemical Diversity Library for Multistage-Active Starting Points for Next-Generation Antimalarials” (ACS Infect Dis, 2020)
Out of some 69,000 compounds screened, about 8,600 (12%) showed an effect of 50% or more. The sample holds strong results, similar compounds and a random draw of the others, so the mix is not that of the screen.

system: Plasmodium berghei; assay: Screen against P. berghei liver stage (PbLuc), transformed with Luciferase, at 10uM; type: functional, HepG2; conditions: tested at 10 uM

Structure (SMILES) | INHIBITION [%]
O=C1NC2(CCN(Cc3nccs3)CC2)CC1c1ccncc1 (stereo unspecified) | 48.9
COCC1CC2(CCN(c3cccc(C)n3)CC2)CN1C(C)C (stereo unspecified) | 29.4
c1ccc2nc(N3CCCC(Cn4cncn4)C3)cnc2c1 (stereo unspecified) | -2.55
CC(C)C(=O)NC1CCCc2nc(N3CCOCC3)ncc21 (stereo unspecified) | 18.3
COc1ccc(CNc2cccnc2-n2cccn2)cc1OC | 23.9
O=C(CCc1nc(Cl)n[nH]1)NC1CCCN(C2Cc3ccccc3C2)C1 (stereo unspecified) | 35.1
CCOc1ccc(NCc2cnc(N3CCN(C)CC3)nc2)cn1 | -15.7
O=C(NCc1cc(-c2ccccc2)no1)NC1CCCCNC1=O (stereo unspecified) | -24.8
CCc1nc2n(n1)CC(NCc1nnc(C(C)C)o1)CC2 (stereo unspecified) | 60.2
Cc1ccc(CN2C[C@@H]3CCCO[C@@H]3[C@H](NS(C)(=O)=O)C2)o1 | 46.6
Cc1nc(COC[C@@H]2CCC[C@@]23CNCCO3)cs1 | 48.9
CCS(=O)(=O)N1CCc2cc(C(=O)NC)c(N(C)C)nc2CC1 | 19.8
OC1(CNCc2ccc(F)c(C(F)(F)F)c2)CCOC1 (stereo unspecified) | 3.69
CCC(CC)C(=O)Nc1ccc2oc(=O)n(CCN(C)C)c2c1 | 50.8
NC(=O)C1CCN(C(=O)CCn2ccc3ccc(F)cc32)CC1 | 33
CN1CCC(N(C)C(=O)Nc2ccc(Cl)cc2)CC1 | -5.64
CC(=O)N1C[C@H]2CC[C@@H](C1)N(S(=O)(=O)c1ccc(C#N)cc1Cl)C2 | 38.3
Cc1ncc(C(=O)N2CCCC(C(=O)c3nccn3C)C2)c(O)n1 (stereo unspecified) | -6.01
Cc1cc(NC(=O)CNC2CCc3nc(C(C)C)nn3C2)no1 (stereo unspecified) | -7.31
Cc1ccccc1C(C)N(C)Cc1nc2c(cnn2C)c(=O)[nH]1 (stereo unspecified) | 26.45
CCOC1CCCN(C(=O)c2nn(-c3ccccc3F)cc2O)C1 (stereo unspecified) | 11.2
CN(C)C(=O)COC[C@@H]1CC[C@H]2[C@H](CCN2c2ccccn2)O1 | 11.4

Structure (SMILES) | INHIBITION [%]
COCC(=O)N1CCN(C(=O)Cc2cccs2)[C@H]2CS(=O)(=O)C[C@H]21 | -6.11
Cc1nc(CN2C(=O)CCC23CCN(Cc2ccccn2)CC3)cs1 | 19.4
O=C(c1cc(Br)ccc1-n1cnnn1)N1CCCCC1 | 24.2
CCCc1nc(N2CCCCCC2)c2c(n1)c(C)nn2CC | 78.4
CCn1cc(-c2cc(-c3cc(CN(C)C)cs3)nc(N)c2C#N)c(C)n1 | 76.6
Cc1nc2n(n1)CC(NCc1nc(C)c(C)o1)CC2 (stereo unspecified) | -67.9
Cc1ccc2nc(C(=O)N3C[C@@H](C(=O)O)[C@H](c4cccnc4)C3)cn2c1 | -10.1
CCC(C(=O)Nc1ccc(-c2nc(C)n[nH]2)cc1)N1CCCC1=O (stereo unspecified) | 59.1
O=C1CC2(CCN(Cc3ccoc3)C2)CN1c1ccc2c(c1)OCO2 (stereo unspecified) | 60.3
O=C(c1ccoc1)N1CCc2c(COCC3CC3)cncc2C1 | 64.9
COc1nn(C)cc1C(=O)N1CCC(c2nnc(C(C)C)o2)CC1 | 37.5
Cn1nc(C(=O)NC2CCCC2)cc1NC(=O)C1CC1 | -22.8
CN(C)CC(=O)N1Cc2nnn(C)c2C(COCC2CC2)C1 (stereo unspecified) | 24
Cc1cc(C2CCCN2Cc2nc3c(cnn3C)c(=O)[nH]2)on1 (stereo unspecified) | 27.6
CCOC1(C)C(=O)c2ccccc2N1Nc1ccccc1C(=O)CC (stereo unspecified) | 67.3
CCn1c(C)nnc1CN(C)C1CCN(CCCSC)C1 (stereo unspecified) | -69.3
CC(C(=O)NCCCN1CCOCC1)n1cncn1 (stereo unspecified) | -22.9
CCC(Nc1nc(C(C)C)nc2c1cnn2C)c1ccc(O)cc1 (stereo unspecified) | 15.5
CCS(=O)(=O)c1ccc2c(c1)OCCO2 | 77.8
CN(C)CC1(O)CCN(C(=O)Cc2ccc3ccccc3c2)C1 (stereo unspecified) | -37.7
CN(C)[C@H]1COC[C@@H]2CN(Cc3ccc4c(c3)OCO4)C[C@@H]21 | 12.1
Cc1c(CNC(=O)NCc2cccc(-n3cncn3)c2)cnn1C | -40.4

Structure (SMILES) | INHIBITION [%]
Cn1c(C(N)=O)cc2c1CN(C(=O)C1CCCN(C3CCCC3)C1)CC2 (stereo unspecified) | 15.5
CC(C)(C)NC(=O)NCc1cnn2ccccc12 | 35.2
CN(C(=O)c1ncn2c1CN(C)S(=O)(=O)c1ccccc1-2)C1CC1 | -30
Cc1ccc(NC(=O)[C@H]2C[C@H](C(=O)O)CN(CC3CC3)C2)cn1 | 39.4
CC(C)NC(=O)N1CCN(CC2CC2)c2ncccc2C1 | 30.3
CCN(CC)c1ccc(C(=O)NCc2cccnc2-n2cncn2)cn1 | 16.6
Cc1ccc(C(=O)NS(=O)(=O)Cc2ccc(F)cc2)cc1S(C)(=O)=O | 41.6
CCc1ccc(NC(=O)C(C)Nc2cccc3c2OCCO3)cc1 (stereo unspecified) | 21.3
Cc1ccc2nc(NCCCN3CCCCCC3=O)n(C)c(=O)c2c1 | 8.97
Cc1noc(C)c1CN1CCc2ncnc(-c3ccc(F)cc3)c2CC1 | 67.5
COCCCC1(CO)CCCN(Cc2ccc(F)c(OC)c2)C1 (stereo unspecified) | -58.9
Cn1nccc1-c1nnn2c1COCC(CNCC1CC1)C2 (stereo unspecified) | 45.7
CCN(CCn1cccn1)Cc1nc(-c2cc(F)ccc2F)oc1C | 26.1
CC(CN1CCC(c2ccccc2)CC1)n1cnc2ccccc21 (stereo unspecified) | 56.2
CC(O)(CNC(=O)NCCc1ccc2c(c1)CCO2)c1ccccc1 (stereo unspecified) | -5.57
O=C(c1cccs1)N1CC[C@@H](N2CCOCC2)[C@@H]1Cc1ccccc1 | 19.4
COCC1CN(C(=O)Nc2cc(Cl)cc(Cl)c2)CCO1 (stereo unspecified) | -42.9
Cc1cn2c(n1)C(CNCc1ccc(C)s1)CCC2 (stereo unspecified) | 51.1
CCOCCCn1c(NC(=O)c2cnc(C)cn2)nc2ccccc21 | -96.9
Cc1nc(CN2CCCCC2CCc2cccs2)co1 (stereo unspecified) | 24.9
O=C(Nc1ccccc1F)c1nn(C2CCS(=O)(=O)C2)c2c1CCCC2 (stereo unspecified) | 85.5
c1nc(CCC2CCCN2)cc(N2CCCOCC2)n1 (stereo unspecified) | 48.9
